Laboratory results published in PubChem BioAssay AID1241 (SRMLSC, 2008).
The whole screen tested about 1,200 compounds, of which about 840 (70%) were called active. No rule for the calls is given here. So high a share suggests a set chosen from earlier hits. Not all results are given here. Entries with a potency or affinity are not part of this list.

test: compounds inducing NF-kB luciferase expression – cell-based, SH-SY5Y, dose response (AID 1241); details: SH-SY5Y NF-kB promoter luciferase reporter; series mostly up to 30 µM; fold induction over control: at the top concentration

Fold induction over control, inactive:
COc1ccc(-[n+]2c(C)cc(/C=C3\Sc4ccccc4N3C)cc2C)cc1 0.76
Cc1ccc(C2=NN3C(C2)c2ccccc2OC32C(=O)Nc3ccccc32)cc1 (stereo not given) 9.54
C=CCN=Cc1c(C)[nH]n(-c2ccccc2)c1=O 2.13
Cc1[nH]n(-c2ccccc2)c(=O)c1C=NC1CCCCC1 1.35
O=C(Nc1ccccc1O)c1ccc(Cl)cc1 6.47
CCOC(=O)c1noc(C)c1C(=O)Nc1nccs1 1.14
COc1cccc(NC(=S)N(CCN(C)C)Cc2cccs2)c1 1.01
O=C(c1ccco1)n1c(=S)nc2ccccn21 12.4
Cc1ccc(C(=O)CSc2nsc(C)c2C#N)cc1 8.66
Cc1cccc2nc(=S)n(C(=O)c3ccco3)n12 13
CCOC1CS(=O)(=O)CC1OCC (stereo not given) 1.16
O=C(c1ccccc1)c1ccccc1C(=O)N1CCCC1 1.09
COc1ccc(N=C2C(=Nc3ccc(OC)cc3)N(c3ccccc3)C(=S)N2C(=O)c2ccc(Cl)cc2)cc1 1.17
Cc1cccc(/C(N)=N/OC(=O)c2cccs2)c1 9.94
COc1ccc(N=c2sc3ccccc3n2C)cc1 9.89
COc1cc(C2C(S(=O)(=O)c3ccccc3)CON2C)ccc1OCc1ccc(F)cc1 (stereo not given) 1.13
O=C(Oc1ccccc1/C=C\C(=O)c1cc2ccccc2o1)c1ccccc1 13.7
Cn1c(SCc2ccc(C#N)cc2Cl)nc2ccccc21 8.91
c1ccc(C2=Nc3ccccc3SC2c2nc3ccccc3[nH]2)cc1 (stereo not given) 4.04
COC(=O)c1ccc(COn2nnc3ccccc32)cc1 9.21
c1ccc2nc3c(nc2c1)[nH]c1ccccc13 7.78
CCCOc1ccc2c3c(c(=O)oc2c1OCCC)CCC3 3.44
COc1ccccc1-c1cc(C(=O)N2CCCCC2)no1 8.4
O=C(NCCCN1CCOCC1)c1cc(-c2ccccc2)on1 8.39
O=C(NCCN1CCOCC1)c1cc(-c2ccccc2)on1 5.86
O=C(Oc1ccc(-c2ccccc2)cc1)N1CCCCC1 2.54
Cc1cccc(-c2cc3nc(C)cc(C)n3n2)c1 9.12
CNc1nc(-c2ccccn2)nnc1-c1ccccc1 1.07
CN1CCN(CC(=O)N2c3ccccc3C(C)(c3ccccc3)CC2(C)C)CC1 (stereo not given) 2.19
Cc1cccc(-c2noc(-c3ccc(F)cc3)n2)c1 12.8
O=C(Nc1ccc(N2CCCC2=O)cc1)c1cccc(F)c1 6.57
O=C(CSc1nc(Nc2ccccc2)nc(N2CCOCC2)n1)Nc1ccccc1Cl 0.84
Cc1ccc(-c2cnc3cc(C)nn3c2)cc1 9.08 [at 7.5 µM]
CCCc1cc(C(=O)Nc2cc(Br)ccc2O)no1 2.58
N#Cc1ncc(-c2ccc3c(c2)OCCOCCOCCOCCOCCO3)nc1C#N 6.81
